Compounds with a hit are over-represented: about 2.4% of the library has one in this group of screens.
GLS inh = qHTS for Inhibitors of Glutaminase (GLS). 410,000 tested, 0.21% active. Potency, µM (top dose mostly 45.5 µM), without a hit: at the highest dose activity change, negative = inhibition, actives largely listed as inhibitors. GLS enzymatic activity, qHTS titration; also: potency is read from the fitted curve at half-maximal effect; % is scaled to controls: 0 for no effect and ±100 for the full control effect
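hKGA; 45 mM KH2PO4 pH 8.2 + 0.02% Tween-20; cpd via pin tool; 1 mM Gln soln; GluOx/HRP/Amplex Red; RT 30 min; fluor. t0 & final.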
Pol kappa inh-1 = qHTS for Inhibitors of Polymerase Kappa. purified Pol kappa, fluorescent DNA synthesis assay, 10 min. Potency, µM (top dose mostly 107 µM), for the others: at the highest dose activity, negative = inhibition, usual class: inhibitors. 400,000 tested, 0.53% active. AID 588579, 2011; also: potency is read from the fitted curve at half-maximal effect; % is scaled to controls: 0 for no effect and ±100 for the full control effect
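Kinetic fluorescence readout at 0 and 10 min followed reaction start with substrate at 50 nM final. Beforehand, enzyme (10 nM Pol kappa) stood 15 min with compound at room temperature; buffer-only wells were negative controls.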
POLI inh = qHTS for Inhibitors of Polymerase Iota | DNA polymerase iota (Homo sapiens), Q9UNA4 | Pol iota fluorescent replication assay, 10 min | Potency, µM (highest dose often 115 µM), inactives show top-dose activity, negative = inhibition, usual class: inhibitors | 390,000 tested, 1% active; also: potency is read from the fitted curve at half-maximal effect
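Pol iota at 10 nM preincubated 15 min with compounds at room temperature; reaction started with fluorescent substrate, 50 nM final. Fluorescence read kinetically at 0 and 10 min; buffer-only wells as negative control.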
GCN5L2 inh-1 = qHTS Assay for Inhibitors of GCN5L2. Histone acetyltransferase KAT2A (Homo sapiens), Q92830. AID 504327, 2011. 390,000 tested, 0.21% active. Potency, µM (titrated, usually from 58.9 µM), for inactives: at the top dose activity change, negative = inhibition, actives largely listed as inhibitors. GCN5L2 HAT assay, ThioGlo1 CoA-SH fluorescence; also: potency is read from the fitted curve at half-maximal effect; % is scaled to controls: 0 for no effect and ±100 for the full control effect
Target sequence (Q92830 whole entry, looked up): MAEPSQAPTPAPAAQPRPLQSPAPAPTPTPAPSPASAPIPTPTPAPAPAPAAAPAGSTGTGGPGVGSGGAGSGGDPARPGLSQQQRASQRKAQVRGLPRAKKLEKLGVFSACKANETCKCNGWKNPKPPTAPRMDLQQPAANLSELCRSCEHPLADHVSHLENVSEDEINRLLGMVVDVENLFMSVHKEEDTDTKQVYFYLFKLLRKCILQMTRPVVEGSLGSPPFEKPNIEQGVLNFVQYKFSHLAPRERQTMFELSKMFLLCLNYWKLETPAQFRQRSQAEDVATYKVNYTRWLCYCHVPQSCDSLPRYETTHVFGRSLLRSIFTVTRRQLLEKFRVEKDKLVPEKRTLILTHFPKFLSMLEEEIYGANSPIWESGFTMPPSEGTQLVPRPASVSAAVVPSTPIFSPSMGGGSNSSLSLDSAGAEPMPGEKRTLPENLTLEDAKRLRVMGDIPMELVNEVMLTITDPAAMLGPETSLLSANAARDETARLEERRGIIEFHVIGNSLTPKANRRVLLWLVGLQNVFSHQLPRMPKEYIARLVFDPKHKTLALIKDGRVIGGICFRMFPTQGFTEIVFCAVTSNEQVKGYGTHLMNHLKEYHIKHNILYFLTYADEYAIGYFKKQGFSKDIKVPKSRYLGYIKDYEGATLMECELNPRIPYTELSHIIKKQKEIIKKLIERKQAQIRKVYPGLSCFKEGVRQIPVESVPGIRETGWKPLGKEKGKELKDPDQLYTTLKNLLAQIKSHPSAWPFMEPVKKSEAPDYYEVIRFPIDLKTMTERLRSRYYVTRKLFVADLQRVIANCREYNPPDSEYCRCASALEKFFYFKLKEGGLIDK
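ThioGlo1-coupled HAT assay: 20nM GCN5L2, 70uM acetyl-CoA, 75uM H3(1-25) peptide, pH 7.5. Fluorescence read at 340/540nm at start and after 20 min at room temperature.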
POLB inh = qHTS Assay for Inhibitors of DNA Polymerase Beta; P06746; Pol beta primer extension/strand displacement, fluorescence kinetic; Potency, µM (top dose mostly 114 µM), for inactives: top-dose activity change, negative = inhibition, most hits filed as inhibitors; 340,000 tested, 1.3% active; AID 485314, 2010; also: potency is read from the fitted curve at half-maximal effect; % is scaled to controls: 0 for no effect and ±100 for the full control effect
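Pol beta (10 nM) was preincubated with compound for 15 min at room temperature. The reaction was then started with 50 nM substrate and read immediately and after a further 10 min at room temperature.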
Pol eta inh-1 = qHTS for Inhibitors of Polymerase Eta. recombinant Pol eta, fluorescent DNA replication assay. Potency, µM (highest dose often 114 µM), for inactives: at the highest dose activity change, negative = inhibition, most hits filed as inhibitors. 390,000 tested, 1.2% active; also: potency is read from the fitted curve at half-maximal effect; % is scaled to controls: 0 for no effect and ±100 for the full control effect
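Pol eta at 10 nM preincubated with compounds 15 min at room temperature; reaction started with fluorescent substrate (50 nM final) and read kinetically at 0 and 10 min.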
GCN5L2 inh-2 = qHTS Assay for Inhibitors of GCN5L2: Hit confirmation. shares compounds with GCN5L2 inh-1. GCN5L2 HAT, ThioGlo1 CoA fluorescence, 20 min. Potency, µM, most hits filed as inhibitors. 140 tested, 70% active
PGK validate = qHTS for inhibitors of Phosphogylcerate Kinase: Hit Validation Screen. shares compounds with Pol kappa inh-1. TbPGK coupled GAPDH assay, Kinase-Glo luminescence. Potency, µM (doses to about 57.5 µM), inactives show at the top dose activity change, negative = inhibition, hits mostly inhibitors. 500 tested, 79% active; also: potency is read from the fitted curve at half-maximal effect; % is scaled to controls: 0 for no effect and ±100 for the full control effect; nearly all actives have a fitted effect of over 65% in size
Pol iota confirm = qHTS for Inhibitors of Polymerase Iota: Confirmatory Assay for Cherry-picked Compounds | shares compounds with Pol kappa inh-1 | Pol iota primer extension, TAMRA/BHQ fluorescence | Potency, µM, actives largely listed as inhibitors | 1,500 tested, 77% active; also: potency is read from the fitted curve at half-maximal effect
GALK inh confirm = Confirmation Assay for Inhibitors of Human Galactokinase (GALK); Potency, µM (titrated, usually from 115 µM), for the others: at the highest dose activity, negative = inhibition, usual class: inhibitors; 150 tested, 70% active; AID 2015, 2009; shares compounds with Pol eta inh-1; purified GALK, Kinase-Glo ATP depletion luminescence
Redox cycling = Confirmatory Assay for Inhibitors of Human Galactokinase (GALK): Phenol-HRP redox assay counterscreen | Phenol red-HRP H2O2 redox cycling, absorbance 600 nm | shares compounds with Pol eta inh-1 | 150 tested, 40% active | AID 2035, 2009 | Potency, µM (highest dose often 115 µM), without a hit: at the top dose activity change, negative = H2O2 signal, most hits filed as inhibitors
HEK293 tox = Secondary Assay for Inhibitors of Human Galactokinase (GALK): HEK-293 Cell Viability Assay | shares compounds with Pol eta inh-1 | HEK-293 viability, ATP luminescence (CellTiter-Glo), 24/48 h | Potency, µM (titrated, usually from 46.1 µM), for the others: top-dose activity change, negative = cytotoxicity, actives largely listed as inhibitors | 170 tested, 10% active | AID 2547, 2010; also: potency is read from the fitted curve at half-maximal effect; % is scaled to controls: 0 for no effect and ±100 for the full control effect
Pol kappa inh-2 = qHTS for Inhibitors of Polymerase Kappa: Confirmatory Assay for Cherry-picked Compounds; shares compounds with Pol eta inh-1; purified Pol-kappa, fluorescent strand-displacement substrate; Potency, µM, hits mostly inhibitors; 920 tested, 76% active; also: potency is read from the fitted curve at half-maximal effect
Pol eta inh-2 = qHTS for Inhibitors of Polymerase Eta: Confirmatory Assay for Cherry-picked Compounds. Potency, µM, usual class: inhibitors. shares compounds with Pol eta inh-1. AID 720502, 2013. 2,600 tested, 64% active. Pol eta primer extension, TAMRA/BHQ fluorescence, 10 min; also: potency is read from the fitted curve at half-maximal effect
An asterisk follows results filed as active; ? = inconclusive; nt = no result shown; [ ] = another dose, or the depositor's remark. Calls follow the shape of the dose curve; as a rule, active = well fitted curve in the direction sought with a large enough effect; inconclusive = small, poorly fitted or top-dose-only effect, or another doubt; inactive = no such curve, though single readings can be large; an effect the other way counts as inactive or inconclusive.

SMILES	GLS inh	Pol kappa inh-1	POLI inh	GCN5L2 inh-1	POLB inh	Pol eta inh-1	GCN5L2 inh-2	Pol iota confirm	Pol eta inh-2	others
O=C1/C(=C/c2ccco2)SC(=S)N1c1cccnc1	11%	8.9µM*	?	28µM*	1.6µM*	2.8µM*	nt	3.8*	5.4*	PGK validate=3.3µM*;Pol kappa inh-2=4.7*
CCCCN(C(=O)c1cc(-c2ccco2)nc2ccccc12)c1c(N)n(CCC)c(=O)[nH]c1=O	?	79µM*	25µM*	-19%	nt	20µM*	nt	34*	48*	Pol kappa inh-2=38*
O=C1c2ccccc2-c2onc3ccc(NCc4ccco4)c1c23	-1%	-26%	?	-4%	?	?	nt	nt	nt
CC1=NN(c2cccc(C(=O)O)c2)C(=O)/C1=C\C=C\c1ccco1	92%	7.1µM*	1.3µM*	?	0.56µM*	-98%	?	2.4*	1.5*	PGK validate=2.9µM*
O=C(O)c1cccc2cc(-c3ccccc3)oc(=O)c12	-1%	-4%[60.1 µM]	24%	-9%	8%	-21%	nt	nt	nt
O=C(O)c1ccc2nc(-c3ccccc3)sc2c1	14%	-4%	8%	-1%	11%	-10%	nt	nt	nt
CSc1ccc(/C=N/Nc2cccc(C(=O)O)c2)cc1	27%	7.9µM*	2.2µM*	?	2µM*	1.1µM*	?	2.7*	2.1*
Cc1ccc(S(=O)(=O)/N=C2/NC(=O)/C(=C\c3cc(Br)cc(Br)c3O)S2)cc1	?	-35%	?	16µM*	?	22µM*	11*	nt	nt	GALK inh confirm=24µM*;Redox cycling=-2%;HEK293 tox=8%
C#CCOc1c(Br)cc(C2C(C(=O)OC)=C(C)NC3=C2C(=O)c2ccccc23)cc1OCC (stereo not given)	30%	-21%	-2%	-9%	1%	-13%	nt	nt	nt
O=C(N/N=C/c1ccc(-c2ccc(S(=O)(=O)Nc3ncccn3)cc2)o1)c1cc2ccccc2cc1O	?	4.5µM*	1.3µM*	?	13µM*	0.89µM*	?	17*	4.8*	PGK validate=?;Pol kappa inh-2=3.8*
O=C(O)CSc1cc(C(=O)c2ccccc2O)cn2c(=O)c3c(-c4ccccc4)csc3nc12	-22%	?	?	25µM*	45µM*	14µM*	26*	21*	27*
COc1cc2cc(Oc3ccc4ccc(=O)oc4c3)c(=O)oc2cc1OC1OC(COC(=O)CC(C)(O)CC(=O)O)C(O)C(O)C1O (stereo not given)	?	?	50µM*	-7%	?	35µM*	nt	67*	48*
O=C(Cc1ccc2ccccc2c1)NO	nt	-2%	11%	nt	nt	nt	nt	nt	nt
Nc1ccc(C(=O)O)cc1[N+](=O)[O-]	-8%	5%	2%	-17%	3%	-9%	nt	nt	nt
CCOc1ccc(CNC(=O)Cn2c(=O)c3cccn3c3ccc(F)cc32)cc1	-16%	-5%	-13%	0%	-8%	-4%	nt	nt	nt
CC(C)c1ccc(S(=O)(=O)Nc2cc3c(cc2NCc2ccccc2)n(C)c(=O)n3C)cc1	16%	-9%	7%	-14%	0%	-22%	nt	nt	nt
C=CCc1cccc2cc(C(=O)Nc3ccccc3C(=O)O)c(=O)oc12	0%	-40%	?	?	?	45µM*	?	nt	?
CCCCc1nc2sc3c(SCCN(C)C)ncnc3c2c2c1CCC2	-3%	-11%	60%	-7%	?	-12%	nt	nt	nt
COCCNC(=O)c1c[nH]c2ccc(S(=O)(=O)Nc3ccccc3F)cc2c1=O	5%	-25%	?	3%	?	-16%	nt	nt	nt
Cc1cccc(CCNC(=O)c2c[nH]c3ccc(S(=O)(=O)Nc4ccccc4F)cc3c2=O)c1	6%	-22%[60.1 µM]	?	-6%	5%	-6%	nt	nt	nt
CCCCCCCCOc1ccc(C(=O)O)cc1	10%	-5%	?	-19%	nt	-19%	nt	nt	nt
Cc1cccc(C)c1-n1cccc1/C=C1\SC(=S)N(c2cccc(C(=O)O)c2)C1=O	-14%	-16%	?	32µM*	40µM*	?	20*	?	?	Pol kappa inh-2=60*
O=C(O)c1ccc(/C=N/NC(=O)c2cc(-c3ccc4c5c(cccc35)CC4)n[nH]2)cc1	-3%	?	?	-23%	28µM*	25µM*	nt	60*	38*	Pol kappa inh-2=12*

Screening data: PubChem BioAssay, National Center for Advancing Translational Sciences (NCATS)
